Structures are written as SMILES. The source made the active and inactive calls. How the source made its calls: active means hit-call score of the fitted dose curve at least 0.9, where 1 is the maximum; inactive means score below 0.9.

As usually defined, the AC50 is the concentration giving half of the maximal activity seen.

The nature of test [1]: ATG_GLI_CIS: Attagene CIS-FACTORIAL HepG2 Assay for human Zinc Finger Protein GLI1 (AID 2282945). The settings on record: HepG2, Attagene cis-factorial reporter mRNA, GLI element; actives raise or lower the signal. The method in brief: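 Bidirectional curve fits relative to DMSO, using reporter mRNA levels from RT-PCR plus capillary electrophoresis. Cells were HepG2 transiently carrying cis-regulated reporter constructs, harvested 24 h after dosing.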

Test [2] can be described thus: ATG_GRE_CIS: Attagene CIS-FACTORIAL HepG2 Assay for human Glucocorticoid Response Elements (GRE) (AID 2282947). The settings on record: HepG2 GRE cis-reporter, Attagene multiplex mRNA; actives raise or lower the signal. Summed up:
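Multiplexed cis-reporter mRNA induction, HepG2, 24 h post-dose. RT-PCR, FAM-labelled, HpaI-digested amplicons by CE. Bidirectional fit vs DMSO.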

Test [3] in a line: ATG_ISRE_CIS: Attagene CIS-FACTORIAL HepG2 Assay for human Interferon Regulatory Factor 1 (IRF1) binding to an Interferon-Stimulated Response Element (ISRE) (AID 2282948). The settings on record: HepG2 ISRE cis-reporter (Attagene), mRNA transcription readout; actives raise or lower the signal. The method in brief:
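Signal reflects induction or loss of ISRE-linked reporter mRNA in transiently transfected HepG2 cells after a 24 h treatment, detected by fluorescent RT-PCR fragments on capillary electrophoresis and normalised to DMSO.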

Test [4] can be described thus: ATG_M_32_CIS: Attagene CIS-FACTORIAL HepG2 Assay for M32 Transcription Factor (Internal Marker) (AID 2282949).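 Further: background control marker of the multiplexed CIS panel rather than a real target.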 Particulars: HepG2 Attagene cis-factorial M32 reporter, mRNA; actives raise or lower the signal. Summed up:
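Transient MRTU transfection of HepG2; 24 h compound treatment; TriZol RNA, oligo(dT) RT, reporter PCR, 6-FAM primer extension, HpaI cut, CE. Gain/loss of signal vs DMSO.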

Test [5] can be described thus: ATG_M_06_CIS: Attagene CIS-FACTORIAL HepG2 Assay for M06 Transcription Factor (Internal Marker) (AID 2282950). Particulars: HepG2 Attagene CIS-FACTORIAL M06 internal marker reporter; actives raise or lower the signal. Summed up: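 Terse: HepG2, transient MRTU transfection (FuGene 6), 24 h dosing; total RNA, oligo(dT) RT, PCR, FAM label, HpaI cut, capillary electrophoresis; bidirectional fit vs DMSO baseline; background-control endpoint.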

For test [6], the target named is Hypoxia-inducible factor 1-alpha (Homo sapiens) (UniProt Q16665). The test is described as follows: ATG_HIF1a_CIS: Attagene CIS-FACTORIAL HepG2 Assay for human Hypoxia Inducible Factor 1 (HIF1A) (AID 2282951). The settings on record: HepG2 Attagene cis-factorial HIF1a reporter transcription; actives raise or lower the signal. Summed up:
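Activity is fitted in both directions relative to DMSO. Reporter transcripts are read by RT-PCR, fluorescent primer extension and capillary electrophoresis after 24 h chemical treatment. The cells are HepG2 carrying transiently transfected cis-element-driven reporter units responding to endogenous factors.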

Test [7] concerns the target Hepatocyte nuclear factor 6 (Homo sapiens) (UniProt Q9UBC0). Briefly: ATG_HNF6_CIS: Attagene CIS-FACTORIAL HepG2 Assay for human Hepatocyte Nuclear Factor 6 (HNF6) (AID 2282952). Particulars: HepG2 Attagene cis-factorial HNF6 reporter transcription; actives raise or lower the signal. Summed up: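 Twenty-four-hour chemical treatment of reporter-transfected HepG2 cells precedes RNA isolation, DNase-treated reverse transcription and PCR of reporter sequences. Labelled fragments are sized by capillary electrophoresis and fitted bidirectionally versus DMSO.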

Test [8] concerns the target Heat shock factor protein 1 (Homo sapiens) (UniProt Q00613). Briefly: ATG_HSE_CIS: Attagene CIS-FACTORIAL HepG2 Assay for human Heat Shock Transcription Factor 1 (HSE) (AID 2282953). Particulars: HepG2 HSE cis-reporter, Attagene RNA transcription; actives raise or lower the signal. Summed up:
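Read-out: fluorescence of reporter-specific RT-PCR fragments separated by capillary electrophoresis. HepG2 carrying transfected cis-element reporter units; 24 h dosing; activity fitted in both directions relative to DMSO baseline.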

Test [9] can be described thus: ATG_MRE_CIS: Attagene CIS-FACTORIAL HepG2 Assay for human Metal Responsive Element (MRE) (AID 2282954). The settings on record: HepG2 MRE cis-reporter transcription, Attagene multiplex; actives raise or lower the signal. The method in brief:
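Multiplexed cis-reporter assay in human HepG2 liver cells, 24 h incubation with test chemical. Reporter transcripts measured by RT-PCR and capillary electrophoresis; values from bidirectional curve fitting versus DMSO.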

Test [10] is described as follows: ATG_PBREM_CIS: Attagene CIS-FACTORIAL HepG2 Assay for human Phenobarbital-responsive Enhancer Module (PBREM) (AID 2282955). The settings on record: HepG2 PBREM cis-reporter, Attagene multiplexed transcription; actives raise or lower the signal. The method in brief: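 Endogenous transcription factor activity was read from reporter transcripts in transiently transfected human HepG2 liver cells after 24 h dosing. RT-PCR products were fluorescently labelled, HpaI-cut and sized by capillary electrophoresis; activity fitted bidirectionally against DMSO baseline.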

In test [11] the target is Paired box protein Pax-6 (Homo sapiens) (UniProt P26367). The test is described as follows: ATG_Pax6_CIS: Attagene CIS-FACTORIAL HepG2 Assay for human Paired Box 6 (PAX6) (AID 2282956). The settings on record: HepG2 CIS-FACTORIAL PAX6 reporter transcription, RNA readout; actives raise or lower the signal. Summed up:
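Values derive from bidirectional curve fitting of reporter mRNA signal relative to DMSO. HepG2 cells bearing transfected cis-regulated MRTUs were exposed for 24 h; transcripts were read by RT-PCR and capillary electrophoresis.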

A short description of test [12]: ATG_PPRE_CIS: Attagene CIS-FACTORIAL HepG2 Assay for human Peroxisome Proliferator-activated Response Element (PPRE) (AID 2282958). The settings on record: HepG2 PPRE cis-element reporter, Attagene transcription factor profiling; actives raise or lower the signal. Summed up:
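Endogenous PPRE-driven transcription is measured in HepG2 cells carrying transfected multi-reporter constructs. Reporter transcripts are quantified by RT-PCR, HpaI digestion and capillary electrophoresis 24 h after dosing. DMSO baseline, bidirectional fit.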

Test [13] can be described thus: ATG_RORE_CIS: Attagene CIS-FACTORIAL HepG2 Assay for human RAR-related Orphan Receptor Element (RORE) (AID 2282959). Particulars: HepG2 Attagene cis-factorial RORE reporter, mRNA; actives raise or lower the signal. The method in brief:
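RORE reporter transcripts reflecting endogenous factor activity were read after 24 h compound exposure of transfected HepG2 cells, using reverse transcription, PCR, fluorescent labelling and capillary electrophoresis sizing. Gain or loss fitted against DMSO.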

Test [14] can be described thus: ATG_Sox_CIS: Attagene CIS-FACTORIAL HepG2 Assay for human SRY-box transcription factor (SOX) (AID 2282960). Particulars: HepG2 Attagene cis-factorial SOX reporter, mRNA; actives raise or lower the signal. Summed up:
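Reporter transcripts, measured by RT-PCR and capillary electrophoresis of labelled fragments, report endogenous SOX transcription factor activity. Transiently transfected human HepG2 cells receive chemical for 24 h; changes in either direction are fitted relative to DMSO.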

Test [15] has as its target Transcription factor Sp1 (Homo sapiens) (UniProt P08047). The test is described as follows: ATG_Sp1_CIS: Attagene CIS-FACTORIAL HepG2 Assay for human Specificity Protein 1 (Sp1) (AID 2282961). Particulars: HepG2 Sp1 cis-reporter transcription, actives raise or lower the signal. The method in brief:
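Read-out is reporter transcript level, measured by RT-PCR and fluorescent capillary electrophoresis after 24 h chemical treatment. System: transiently transfected HepG2 cells reporting endogenous transcription factor activity; gain or loss fitted against DMSO baseline.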

Test [16] can be described thus: ATG_SREBP_CIS: Attagene CIS-FACTORIAL HepG2 Assay for human Sterol Regulatory Element Binding (SREBP) (AID 2282962). Particulars: HepG2 Attagene cis-factorial SREBP reporter, mRNA; actives raise or lower the signal. The method in brief: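 Values derive from bidirectional curve fitting with DMSO as baseline. The underlying measurement is reporter mRNA from cis-element-regulated units in transiently transfected HepG2, quantified by RT-PCR and capillary electrophoresis after 24 h exposure.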

The target in test [17] is Signal transducer and activator of transcription 3 (Homo sapiens) (UniProt P40763). Briefly: ATG_STAT3_CIS: Attagene CIS-FACTORIAL HepG2 Assay for human Signal Transducer and Activator of Transcription 3 (STAT3) (AID 2282963). The settings on record: HepG2, Attagene cis-factorial STAT3 reporter transcription; actives raise or lower the signal. The method in brief:
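Cis-factorial format: endogenous transcription factors in HepG2 drive transfected reporter units. After 24 h treatment, reporter RNA was reverse-transcribed, amplified, FAM-labelled and HpaI-digested before CE analysis; activity scored in both directions against DMSO.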

Test [18] can be described thus: ATG_TA_CIS: Attagene CIS-FACTORIAL HepG2 Assay for human TA Basal Promoter (AID 2282964). The settings on record: HepG2 Attagene CIS-factorial TA basal promoter reporter; actives raise or lower the signal. Summed up:
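Transfected HepG2, 24 h compound exposure; RNA → RT-PCR → FAM primer extension → HpaI cut → CE fluorescence. Gain/loss-of-signal fitted against DMSO negative control. Background-control readout.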

Test [19] can be described thus: ATG_PXRE_CIS: Attagene CIS-FACTORIAL HepG2 Assay for human Pregnane X Receptor Element (PXRE) (AID 2282957). The settings on record: HepG2 Attagene CIS-FACTORIAL PXRE reporter, mRNA; actives raise or lower the signal. The method in brief: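 Bidirectional activity, baselined to DMSO, derived from reporter mRNA fluorescence (RT-PCR plus capillary electrophoresis) in HepG2 cells bearing cis-promoter reporter units, 24 h exposure.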

Sequence of Hepatocyte nuclear factor 6 (Homo sapiens) (Q9UBC0 whole entry, looked up, the tested form may be a part): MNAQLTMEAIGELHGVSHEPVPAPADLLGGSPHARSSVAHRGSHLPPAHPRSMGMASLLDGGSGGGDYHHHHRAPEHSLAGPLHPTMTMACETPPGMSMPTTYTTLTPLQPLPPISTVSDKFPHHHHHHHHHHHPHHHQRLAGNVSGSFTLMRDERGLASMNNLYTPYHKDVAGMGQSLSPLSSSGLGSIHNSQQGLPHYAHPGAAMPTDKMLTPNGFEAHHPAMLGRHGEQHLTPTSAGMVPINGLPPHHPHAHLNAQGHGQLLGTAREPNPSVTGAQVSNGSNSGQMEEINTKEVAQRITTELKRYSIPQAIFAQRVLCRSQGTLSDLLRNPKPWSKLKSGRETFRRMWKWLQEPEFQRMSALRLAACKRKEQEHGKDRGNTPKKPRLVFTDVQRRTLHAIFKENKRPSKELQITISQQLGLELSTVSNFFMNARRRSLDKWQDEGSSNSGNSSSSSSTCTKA
Sequence of Hypoxia-inducible factor 1-alpha (Homo sapiens) (Q16665 whole entry, looked up): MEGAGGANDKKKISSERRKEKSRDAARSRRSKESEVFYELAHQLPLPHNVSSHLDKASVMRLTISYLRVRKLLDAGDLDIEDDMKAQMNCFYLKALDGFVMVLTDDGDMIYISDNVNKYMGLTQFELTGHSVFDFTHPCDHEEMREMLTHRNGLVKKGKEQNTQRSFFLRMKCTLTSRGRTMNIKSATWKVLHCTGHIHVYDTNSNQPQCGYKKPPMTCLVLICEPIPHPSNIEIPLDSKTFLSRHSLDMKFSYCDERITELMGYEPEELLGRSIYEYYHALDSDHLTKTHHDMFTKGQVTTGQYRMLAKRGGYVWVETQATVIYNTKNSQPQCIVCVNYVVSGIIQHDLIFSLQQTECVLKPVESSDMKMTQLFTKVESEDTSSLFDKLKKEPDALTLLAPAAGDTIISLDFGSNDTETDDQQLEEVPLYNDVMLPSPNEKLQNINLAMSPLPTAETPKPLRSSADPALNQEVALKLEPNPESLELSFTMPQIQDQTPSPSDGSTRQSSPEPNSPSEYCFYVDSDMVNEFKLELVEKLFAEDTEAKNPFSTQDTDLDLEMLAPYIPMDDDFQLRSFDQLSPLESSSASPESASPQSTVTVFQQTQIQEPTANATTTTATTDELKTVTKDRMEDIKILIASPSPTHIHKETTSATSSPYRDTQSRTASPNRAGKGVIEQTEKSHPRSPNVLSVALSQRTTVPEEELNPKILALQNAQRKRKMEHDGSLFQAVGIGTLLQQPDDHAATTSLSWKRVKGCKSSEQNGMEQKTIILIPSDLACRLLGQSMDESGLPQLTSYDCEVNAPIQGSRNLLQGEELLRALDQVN
Sequence of Paired box protein Pax-6 (Homo sapiens) (P26367 whole entry, looked up): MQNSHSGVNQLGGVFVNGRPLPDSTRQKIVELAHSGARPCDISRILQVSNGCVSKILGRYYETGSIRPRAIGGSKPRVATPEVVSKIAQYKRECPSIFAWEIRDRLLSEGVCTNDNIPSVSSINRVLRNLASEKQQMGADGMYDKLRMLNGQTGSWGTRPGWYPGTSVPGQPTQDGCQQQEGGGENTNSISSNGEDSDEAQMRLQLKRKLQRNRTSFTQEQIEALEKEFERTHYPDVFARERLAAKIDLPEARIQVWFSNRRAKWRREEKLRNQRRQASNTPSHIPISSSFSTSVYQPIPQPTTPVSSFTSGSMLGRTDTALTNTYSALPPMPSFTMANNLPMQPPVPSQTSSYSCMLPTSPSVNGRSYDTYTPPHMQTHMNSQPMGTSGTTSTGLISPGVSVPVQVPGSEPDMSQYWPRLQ
Sequence of Heat shock factor protein 1 (Homo sapiens) (Q00613 whole entry, looked up, the tested form may be a part): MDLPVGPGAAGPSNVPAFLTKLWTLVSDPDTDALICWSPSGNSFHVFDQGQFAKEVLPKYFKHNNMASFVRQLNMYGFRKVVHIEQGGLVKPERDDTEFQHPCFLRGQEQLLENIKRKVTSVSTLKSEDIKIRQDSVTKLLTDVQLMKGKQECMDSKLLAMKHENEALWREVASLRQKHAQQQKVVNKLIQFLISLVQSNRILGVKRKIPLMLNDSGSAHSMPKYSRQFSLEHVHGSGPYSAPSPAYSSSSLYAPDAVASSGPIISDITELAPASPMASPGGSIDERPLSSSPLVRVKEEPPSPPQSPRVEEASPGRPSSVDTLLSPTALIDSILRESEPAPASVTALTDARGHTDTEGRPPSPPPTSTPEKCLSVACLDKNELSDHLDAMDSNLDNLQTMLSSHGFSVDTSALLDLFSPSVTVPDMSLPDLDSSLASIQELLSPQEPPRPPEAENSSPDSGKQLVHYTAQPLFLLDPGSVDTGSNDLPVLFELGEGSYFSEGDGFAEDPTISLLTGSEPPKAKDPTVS
Sequence of Signal transducer and activator of transcription 3 (Homo sapiens) (P40763 whole entry, looked up): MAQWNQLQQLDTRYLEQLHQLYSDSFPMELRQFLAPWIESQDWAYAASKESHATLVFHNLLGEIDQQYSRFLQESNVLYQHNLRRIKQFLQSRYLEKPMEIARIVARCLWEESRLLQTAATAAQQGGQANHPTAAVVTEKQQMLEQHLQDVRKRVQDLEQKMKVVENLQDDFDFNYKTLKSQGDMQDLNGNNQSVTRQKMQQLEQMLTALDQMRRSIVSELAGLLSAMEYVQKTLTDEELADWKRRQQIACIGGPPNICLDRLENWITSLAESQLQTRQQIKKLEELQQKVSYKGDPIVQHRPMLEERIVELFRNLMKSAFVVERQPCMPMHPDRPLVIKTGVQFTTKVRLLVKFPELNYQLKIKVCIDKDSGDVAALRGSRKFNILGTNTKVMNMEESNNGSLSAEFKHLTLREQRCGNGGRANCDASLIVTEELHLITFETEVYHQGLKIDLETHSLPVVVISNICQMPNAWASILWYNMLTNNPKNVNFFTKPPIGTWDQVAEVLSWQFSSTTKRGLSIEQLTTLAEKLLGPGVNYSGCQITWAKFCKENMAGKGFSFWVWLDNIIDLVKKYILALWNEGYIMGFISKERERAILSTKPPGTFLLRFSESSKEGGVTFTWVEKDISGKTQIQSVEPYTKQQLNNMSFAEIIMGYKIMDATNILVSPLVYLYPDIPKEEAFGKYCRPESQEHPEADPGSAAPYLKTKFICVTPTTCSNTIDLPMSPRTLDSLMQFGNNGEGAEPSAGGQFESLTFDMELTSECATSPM
Sequence of Transcription factor Sp1 (Homo sapiens) (P08047 whole entry, looked up): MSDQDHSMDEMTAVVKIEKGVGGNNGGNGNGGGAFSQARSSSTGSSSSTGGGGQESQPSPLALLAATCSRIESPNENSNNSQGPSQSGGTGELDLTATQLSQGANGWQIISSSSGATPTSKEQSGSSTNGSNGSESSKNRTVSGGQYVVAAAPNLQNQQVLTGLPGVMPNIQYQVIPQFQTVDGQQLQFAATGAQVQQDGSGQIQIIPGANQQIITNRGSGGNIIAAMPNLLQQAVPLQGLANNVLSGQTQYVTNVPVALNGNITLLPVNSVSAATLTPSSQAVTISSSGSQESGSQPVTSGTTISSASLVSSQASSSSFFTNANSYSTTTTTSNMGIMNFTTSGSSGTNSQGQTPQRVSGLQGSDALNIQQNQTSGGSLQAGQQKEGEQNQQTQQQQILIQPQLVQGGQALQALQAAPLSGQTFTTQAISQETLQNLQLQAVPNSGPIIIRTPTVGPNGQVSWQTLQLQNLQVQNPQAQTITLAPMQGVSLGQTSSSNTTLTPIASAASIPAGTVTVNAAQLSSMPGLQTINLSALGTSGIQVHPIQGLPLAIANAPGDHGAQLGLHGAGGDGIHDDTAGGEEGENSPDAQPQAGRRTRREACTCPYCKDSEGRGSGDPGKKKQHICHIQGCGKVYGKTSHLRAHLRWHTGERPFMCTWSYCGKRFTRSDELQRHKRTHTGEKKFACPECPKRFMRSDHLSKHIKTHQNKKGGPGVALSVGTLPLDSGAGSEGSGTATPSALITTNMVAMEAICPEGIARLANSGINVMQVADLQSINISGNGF

As for `C=CC(=O)OCC(C)OCC(C)OCC(C)OC(=O)C=C` (stereo not given), the result in test [1], in [2], in test [4], in test [5], in test [6] and in [7] was inactive. Further, the result in test [8], in [10], in test [12], in [14], in test [15] and in [17] was inactive. For the same molecule, the molecule was called inactive in [18]. Moreover, the half-maximal activity concentration (AC50) in test [3] was 86.1 µM (active); in test [9], 46.1 µM (active); in [11], 64.5 µM (active); in test [13] it was 44.5 µM (active); in [16], 100 µM (active).

For the molecule `O=C(Oc1ccccc1)c1ccccc1O`, the molecule was classed as inactive in test [1], in test [2], in test [3], in test [4], in [5] and in test [6]. The outcome in test [7], in [8], in [9], in test [10], in test [11] and in [19] was inactive. The result in test [14], in test [15], in test [16], in test [17] and in test [18] was inactive.

Consider `O=C(Cl)c1c(Cl)c(Cl)c(C(=O)Cl)c(Cl)c1Cl`, for which the molecule was classed as inactive in [1], in [2], in test [3], in [4], in test [5] and in test [6]. Moreover, the outcome in test [7], in [8], in test [9], in [10], in [11] and in test [12] was inactive. The call in test [14], in test [15], in [16], in test [17] and in test [18] was inactive.

Regarding `CC(C)CO`, the result in [1], in test [2], in test [3], in test [4], in [5] and in test [6] was inactive. Besides, the result in [7], in [8], in test [9], in test [10], in [11] and in test [13] was inactive. Moreover, the call in [14], in test [15], in test [16], in test [17] and in [18] was inactive.

For `Clc1cc(Cl)c(Cl)c(Cl)c1Cl`, the outcome in test [1], in test [2], in [3], in [4], in test [5] and in test [7] was inactive. Further, the result in test [8], in test [9], in [11], in test [13], in test [14] and in test [15] was inactive. The result in [16], in test [17] and in [18] was inactive. Also, the values for the AC50 in test [6], in test [10] and in test [19] were 27.7 µM (active), 66.2 µM (active) and 27.6 µM (active), respectively.

On to `CC(=O)OC(C)c1ccccc1` (stereo not given), for which the molecule was called inactive in [1], in [2], in test [3], in [4], in test [5] and in [6]. Further, the call in test [7], in test [8], in test [9], in test [10], in test [11] and in test [13] was inactive. Further, the molecule was classed as inactive in test [14], in test [15], in test [16], in [17] and in [18]. Besides, the AC50 in test [19] was 37.6 µM (active).

For the origin of these results see PubChem BioAssay (EPA / NIEHS).
